The record followed here is the supplement of paper PMC10849652.

About 8,800 targets were measured; listed, in parts, are those with a hit and a random draw of the rest. About 0.5% of all pairs of compound and target were hits. Values without a mark were called inactive.

UniProt Q15125, sequence (Q15125 whole entry, looked up): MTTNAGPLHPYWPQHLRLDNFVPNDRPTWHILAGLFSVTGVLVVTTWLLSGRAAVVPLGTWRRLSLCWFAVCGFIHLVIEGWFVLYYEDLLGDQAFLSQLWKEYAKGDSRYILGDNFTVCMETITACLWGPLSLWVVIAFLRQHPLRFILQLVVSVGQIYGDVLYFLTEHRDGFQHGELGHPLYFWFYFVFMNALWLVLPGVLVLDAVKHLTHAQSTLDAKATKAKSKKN
UniProt P85037, sequence (P85037 whole entry, looked up): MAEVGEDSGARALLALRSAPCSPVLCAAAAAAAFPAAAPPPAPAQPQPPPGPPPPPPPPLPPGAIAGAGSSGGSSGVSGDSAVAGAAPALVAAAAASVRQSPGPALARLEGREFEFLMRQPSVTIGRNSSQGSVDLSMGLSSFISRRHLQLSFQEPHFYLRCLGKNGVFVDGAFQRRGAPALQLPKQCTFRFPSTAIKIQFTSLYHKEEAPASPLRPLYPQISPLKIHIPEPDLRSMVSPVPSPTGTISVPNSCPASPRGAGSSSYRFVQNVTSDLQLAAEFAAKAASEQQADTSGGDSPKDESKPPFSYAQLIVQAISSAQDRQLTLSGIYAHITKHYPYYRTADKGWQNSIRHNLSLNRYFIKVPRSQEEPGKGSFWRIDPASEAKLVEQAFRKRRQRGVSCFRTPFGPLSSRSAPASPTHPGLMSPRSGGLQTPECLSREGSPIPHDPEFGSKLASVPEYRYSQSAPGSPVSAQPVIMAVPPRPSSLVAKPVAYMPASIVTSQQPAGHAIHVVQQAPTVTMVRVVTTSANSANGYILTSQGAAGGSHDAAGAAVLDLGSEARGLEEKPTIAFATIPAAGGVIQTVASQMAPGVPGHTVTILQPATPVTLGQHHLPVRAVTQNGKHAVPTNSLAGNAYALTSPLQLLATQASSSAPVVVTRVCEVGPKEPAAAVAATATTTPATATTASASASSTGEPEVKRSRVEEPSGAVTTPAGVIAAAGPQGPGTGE
UniProt O00471, sequence (O00471 whole entry, looked up): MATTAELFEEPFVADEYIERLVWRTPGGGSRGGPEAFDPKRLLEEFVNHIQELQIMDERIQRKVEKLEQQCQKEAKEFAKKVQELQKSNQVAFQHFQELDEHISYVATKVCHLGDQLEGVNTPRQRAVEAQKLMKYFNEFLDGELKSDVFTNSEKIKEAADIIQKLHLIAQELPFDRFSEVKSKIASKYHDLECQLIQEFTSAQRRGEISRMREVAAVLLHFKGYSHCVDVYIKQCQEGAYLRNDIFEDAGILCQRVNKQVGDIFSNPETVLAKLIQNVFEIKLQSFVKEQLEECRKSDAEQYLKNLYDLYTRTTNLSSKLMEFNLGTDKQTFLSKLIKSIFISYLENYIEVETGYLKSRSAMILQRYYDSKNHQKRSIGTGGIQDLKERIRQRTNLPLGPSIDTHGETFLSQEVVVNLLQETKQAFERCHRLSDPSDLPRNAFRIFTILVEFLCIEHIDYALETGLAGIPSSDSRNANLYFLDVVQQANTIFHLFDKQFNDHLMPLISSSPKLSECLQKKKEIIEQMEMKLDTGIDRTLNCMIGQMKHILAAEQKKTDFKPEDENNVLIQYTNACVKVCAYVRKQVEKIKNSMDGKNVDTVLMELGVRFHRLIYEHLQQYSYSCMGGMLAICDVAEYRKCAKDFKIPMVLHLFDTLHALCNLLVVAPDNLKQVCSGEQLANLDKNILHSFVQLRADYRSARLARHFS
UniProt Q86YP4, sequence (Q86YP4 whole entry, looked up): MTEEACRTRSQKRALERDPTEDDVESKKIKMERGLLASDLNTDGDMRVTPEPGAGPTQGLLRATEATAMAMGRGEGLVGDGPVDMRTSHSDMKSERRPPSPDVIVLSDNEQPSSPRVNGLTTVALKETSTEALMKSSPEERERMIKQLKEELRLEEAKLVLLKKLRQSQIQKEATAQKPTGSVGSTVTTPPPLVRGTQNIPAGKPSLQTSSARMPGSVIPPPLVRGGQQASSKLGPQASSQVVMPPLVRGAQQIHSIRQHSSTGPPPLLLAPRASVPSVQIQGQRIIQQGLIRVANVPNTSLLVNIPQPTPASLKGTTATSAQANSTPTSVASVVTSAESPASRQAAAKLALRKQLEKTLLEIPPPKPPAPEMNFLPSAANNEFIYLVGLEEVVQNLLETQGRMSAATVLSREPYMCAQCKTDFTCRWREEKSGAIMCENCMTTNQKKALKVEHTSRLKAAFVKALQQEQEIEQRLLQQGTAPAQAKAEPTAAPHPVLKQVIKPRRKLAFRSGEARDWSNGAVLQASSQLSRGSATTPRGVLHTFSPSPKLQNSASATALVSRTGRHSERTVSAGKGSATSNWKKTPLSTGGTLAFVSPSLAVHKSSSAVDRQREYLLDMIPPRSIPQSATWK
UniProt P57772, sequence (P57772 whole entry, looked up): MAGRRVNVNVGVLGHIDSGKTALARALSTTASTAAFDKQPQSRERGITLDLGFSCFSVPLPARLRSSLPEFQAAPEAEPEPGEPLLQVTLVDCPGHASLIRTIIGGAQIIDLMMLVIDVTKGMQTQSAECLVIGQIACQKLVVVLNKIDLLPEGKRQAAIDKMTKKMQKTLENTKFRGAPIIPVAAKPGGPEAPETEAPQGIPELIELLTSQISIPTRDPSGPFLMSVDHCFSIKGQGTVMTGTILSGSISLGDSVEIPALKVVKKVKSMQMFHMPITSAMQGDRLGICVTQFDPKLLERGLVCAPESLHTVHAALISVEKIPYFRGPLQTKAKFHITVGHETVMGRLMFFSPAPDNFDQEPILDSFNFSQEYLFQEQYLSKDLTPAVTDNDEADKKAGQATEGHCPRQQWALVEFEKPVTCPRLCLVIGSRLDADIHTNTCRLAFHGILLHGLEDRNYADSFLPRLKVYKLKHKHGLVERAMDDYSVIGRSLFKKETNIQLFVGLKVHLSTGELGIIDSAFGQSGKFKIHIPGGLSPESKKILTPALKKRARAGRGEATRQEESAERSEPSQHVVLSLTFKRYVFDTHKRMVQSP
UniProt Q8NEZ5, sequence (Q8NEZ5 whole entry, looked up): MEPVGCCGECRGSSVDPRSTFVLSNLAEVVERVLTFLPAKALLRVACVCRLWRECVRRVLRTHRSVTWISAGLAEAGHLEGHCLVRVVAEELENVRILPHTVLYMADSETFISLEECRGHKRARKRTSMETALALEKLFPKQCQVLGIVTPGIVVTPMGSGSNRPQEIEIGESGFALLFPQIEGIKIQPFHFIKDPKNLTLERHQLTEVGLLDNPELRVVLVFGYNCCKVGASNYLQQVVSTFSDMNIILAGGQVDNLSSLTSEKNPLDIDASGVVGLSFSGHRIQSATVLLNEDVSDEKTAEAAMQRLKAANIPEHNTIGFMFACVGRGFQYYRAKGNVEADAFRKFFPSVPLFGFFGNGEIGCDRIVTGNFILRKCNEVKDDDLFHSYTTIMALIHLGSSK
UniProt Q8TEQ6, sequence (Q8TEQ6 whole entry, looked up): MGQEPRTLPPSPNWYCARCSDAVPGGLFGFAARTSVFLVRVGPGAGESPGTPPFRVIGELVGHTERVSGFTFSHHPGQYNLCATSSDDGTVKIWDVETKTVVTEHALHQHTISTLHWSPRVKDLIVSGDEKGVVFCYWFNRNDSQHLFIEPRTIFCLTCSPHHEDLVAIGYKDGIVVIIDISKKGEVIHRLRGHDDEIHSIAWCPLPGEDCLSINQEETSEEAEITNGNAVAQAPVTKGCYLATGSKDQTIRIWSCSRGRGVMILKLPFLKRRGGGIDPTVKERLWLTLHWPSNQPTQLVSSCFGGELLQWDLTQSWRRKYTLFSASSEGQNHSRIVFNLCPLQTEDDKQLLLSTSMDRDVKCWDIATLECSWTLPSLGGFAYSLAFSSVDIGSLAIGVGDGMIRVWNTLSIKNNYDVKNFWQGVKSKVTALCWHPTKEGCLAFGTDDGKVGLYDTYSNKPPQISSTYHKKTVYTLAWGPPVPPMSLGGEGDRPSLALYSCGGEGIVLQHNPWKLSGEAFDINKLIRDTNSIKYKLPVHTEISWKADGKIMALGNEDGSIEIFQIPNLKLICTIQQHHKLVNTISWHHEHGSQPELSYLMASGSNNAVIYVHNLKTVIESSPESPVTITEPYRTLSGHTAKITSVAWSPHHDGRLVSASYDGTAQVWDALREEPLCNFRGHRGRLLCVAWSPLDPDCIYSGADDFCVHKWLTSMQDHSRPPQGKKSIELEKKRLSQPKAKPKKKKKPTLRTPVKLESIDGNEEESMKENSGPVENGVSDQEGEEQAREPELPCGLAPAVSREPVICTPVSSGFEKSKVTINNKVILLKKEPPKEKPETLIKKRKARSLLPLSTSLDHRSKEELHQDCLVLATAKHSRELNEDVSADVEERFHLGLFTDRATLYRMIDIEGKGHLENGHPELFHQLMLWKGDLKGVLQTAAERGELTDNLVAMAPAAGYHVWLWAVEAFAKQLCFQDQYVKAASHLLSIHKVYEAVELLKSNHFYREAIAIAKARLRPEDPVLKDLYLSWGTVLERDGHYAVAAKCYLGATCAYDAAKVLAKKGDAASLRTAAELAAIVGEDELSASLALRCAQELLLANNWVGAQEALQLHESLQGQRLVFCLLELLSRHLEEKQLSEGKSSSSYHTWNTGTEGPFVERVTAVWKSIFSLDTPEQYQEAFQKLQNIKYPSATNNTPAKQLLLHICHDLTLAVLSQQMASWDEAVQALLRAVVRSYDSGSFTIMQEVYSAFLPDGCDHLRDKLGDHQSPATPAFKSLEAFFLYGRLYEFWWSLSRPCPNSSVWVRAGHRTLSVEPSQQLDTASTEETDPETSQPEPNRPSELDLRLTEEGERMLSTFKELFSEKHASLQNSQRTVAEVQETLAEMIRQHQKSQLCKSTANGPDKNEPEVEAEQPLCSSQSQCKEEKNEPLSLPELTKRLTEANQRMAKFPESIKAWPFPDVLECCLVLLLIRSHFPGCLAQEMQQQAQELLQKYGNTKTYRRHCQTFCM
UniProt P54852, sequence (P54852 whole entry, looked up): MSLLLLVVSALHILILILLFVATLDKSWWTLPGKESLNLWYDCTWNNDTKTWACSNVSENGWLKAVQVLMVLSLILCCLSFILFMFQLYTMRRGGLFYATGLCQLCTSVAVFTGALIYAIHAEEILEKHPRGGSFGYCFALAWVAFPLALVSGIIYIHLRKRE

Compound in this assay: CCn1cc(-c2ccnc3[nH]c(-c4cccc(CN(C)C)c4)cc23)c(-c2ccc(NC(=O)N(C)C)cc2)n1
Put plainly: log2 fold change, soluble protein after heating vs DMSO (PISA); higher = thermal stabilisation; K562 lysate, 10 uM; active = over 0.2 and 3.5 SD of the protein, either way, in both replicates (recomputed). The method, boiled down:
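Thermal stability, expressed as log-two fold change relative to solvent controls, is given from duplicates. Crude K562 extract in PBS pH 7.4 with 1 mM MgCl2, at 1 mg/mL protein, was treated with 10 μM compound for 30 min and heated in aliquots for 3 min across 48°C-58°C. After pooling, adjustment to 0.5% NP-40 at 4°C and centrifugation at 21,000xg for 90 min, supernatant protein was measured by TMTpro 16plex LC-MS/MS with channel sums equalised.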
As for ECI2 (UniProt O75521), the log2 fold change is -0.021.

DYNC1I2 isoform 5 (UniProt Q13409): the log2 fold change was -0.017.

Consider FLAD1 (UniProt Q8NFF5), for which the log2 fold change was -0.002.

FBXO22 (UniProt Q8NEZ5): the log2 fold change was -0.002.

On to EPB41, A0A2R8Y6D0, for which the log2 fold change is -0.047.

Regarding FAM120B (UniProt Q96EK7), the log2 fold change is -0.011.

In the case of GAA (UniProt P10253), the log2 fold change is 0.122.

With FARSA (UniProt Q9Y285), the log2 fold change is -0.018.

Regarding FBXO45 (UniProt P0C2W1), the log2 fold change was -0.002.

As to EEFSEC (UniProt P57772), the log2 fold change was -0.073.

For EMP3 (UniProt P54852), the log2 fold change is -0.967 (active).

For GATAD2A isoform 3 (UniProt Q86YP4), the log2 fold change was -0.058.

On to EGLN1 (UniProt Q9GZT9), for which the log2 fold change is 0.019.

Consider FREM2 (UniProt Q5SZK8), for which the log2 fold change is -0.366.

Turning to EXOC5 (UniProt O00471), the log2 fold change is 0.068.

Consider EIF2AK1 (UniProt Q9BQI3), for which the log2 fold change was -0.001.

On to FXR1 (UniProt P51114), for which the log2 fold change was -0.107.

As for FAT2 (UniProt Q9NYQ8), the log2 fold change was -0.487.

As to EBP (UniProt Q15125), the log2 fold change is -0.354.

As to FOXK1 (UniProt P85037), the log2 fold change is -0.014.

With FXR2 (UniProt P51116), the log2 fold change was 0.007.

In the case of EMC7 (UniProt Q9NPA0), the log2 fold change is -0.37 (active).

In the case of GEMIN5 (UniProt Q8TEQ6), the log2 fold change was -0.052.
